Results: PubChem BioAssay (NCATS)
Records with an inconclusive call do not appear. Where a call stands in place of a potency, no number is given. The source made the active and inactive calls. The call rests on the fitted dose curve; in most records, active means well fitted curve in the direction sought with a large enough effect; inconclusive means small, poorly fitted or top-dose-only effect, or another doubt; inactive means no such curve, though single readings can be large; an effect the other way counts as inactive or inconclusive.

assay: Cell Viability - LYMP2-005 (AID 967); details: LYMP2-005 lymphoblastoid cell viability; series mostly up to 92.2 µM
Method in brief: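 Steps: seed 2500 LYMP2-005 cells/well, incubate 5 h at 37 C, add compound, incubate 24 h at 37 C, add CellTiter-Glo, wait 30 min at RT, read luminescence. Concentration-response data fitted to Hill equation for AC50.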

Structure (SMILES)	Potency
Brc1ccccc1	inactive
CCOP(=S)(OCC)SCSC(C)(C)C	inactive
C=C(C)C#N	inactive
CCSC(=O)Cl	inactive
Cc1cccc([N+](=O)[O-])c1	inactive
Nc1c(Cl)c(Cl)nc(C(=O)O)c1Cl	inactive
CC(C)(C)OOC(C)(C)C	inactive
C=C(C)C(=O)OCC1CO1 (stereo not drawn)	inactive
Cc1ccc([N+](=O)[O-])cc1C	inactive
O=[N+]([O-])c1ccc(Cl)c(Cl)c1	inactive
C=CC(=C)C	inactive
Cc1ccc2ccccc2c1	inactive
Nc1ccccc1Cl	inactive
Clc1ccc2ccccc2c1	inactive
[O-][Br+2]([O-])O	inactive
Clc1nc(Cl)nc(Nc2ccccc2Cl)n1	inactive
OCC1CO1 (stereo not drawn)	inactive
C=CCOC(=O)c1ccccc1N	inactive
C=CC(N)=O	inactive
CC(C)(c1ccccc1)c1ccc(O)cc1	inactive

Structure (SMILES)	Potency
CCN(CC)c1ccccc1	inactive
S=C=Nc1cccc2ccccc12	inactive
N#CCCCl	inactive
O=NN(CCO)CCO	inactive
Cc1ccccc1N	inactive
C=CCOC(C)=O	inactive
CCCC(=O)Cl	inactive
NC(=S)Nc1ccccc1	inactive
O=C(Cl)/C=C/C(=O)Cl	inactive
C=C(Cl)Cl	inactive
ClCBr	inactive
COc1ccc(C=O)cc1OC	inactive
C=CC(=O)OCC	inactive
c1nc[nH]n1	inactive
c1ccc2c(c1)CCCC2	inactive
CCCSC(=O)Cl	inactive
Clc1cccc(C(Cl)(Cl)Cl)n1	inactive
O=NN(c1ccccc1)c1ccccc1	inactive
C1CCC2CCCCC2C1 (stereo not drawn)	inactive
CC(O)CCl (stereo not drawn)	inactive

assay: Cell Viability - LYMP2-009 (AID 968); details: LYMP2-009 lymphoblastoid cell viability; series mostly up to 92.2 µM; further: nearly all actives have a fitted effect of over 55% in size

Structure (SMILES)	Potency
Brc1ccccc1	inactive
CCOP(=S)(OCC)SCSC(C)(C)C	inactive
CCSC(=O)Cl	inactive
Cc1cccc([N+](=O)[O-])c1	inactive
Nc1c(Cl)c(Cl)nc(C(=O)O)c1Cl	inactive
CC(C)(C)OOC(C)(C)C	inactive
C=C(C)C(=O)OCC1CO1 (stereo not drawn)	inactive
Cc1ccc([N+](=O)[O-])cc1C	inactive
O=[N+]([O-])c1ccc(Cl)c(Cl)c1	inactive
C=CC(=C)C	inactive
Cc1ccc2ccccc2c1	inactive
Nc1ccccc1Cl	inactive
Clc1ccc2ccccc2c1	inactive
[O-][Br+2]([O-])O	inactive
Clc1nc(Cl)nc(Nc2ccccc2Cl)n1	inactive
OCC1CO1 (stereo not drawn)	inactive
C=CCOC(=O)c1ccccc1N	inactive
C=CC(N)=O	inactive
CC(C)(c1ccccc1)c1ccc(O)cc1	inactive

Structure (SMILES)	Potency
CCN(CC)c1ccccc1	inactive
S=C=Nc1cccc2ccccc12	inactive
N#CCCCl	inactive
O=NN(CCO)CCO	inactive
Cc1ccccc1N	inactive
C=CCOC(C)=O	inactive
CCCC(=O)Cl	inactive
NC(=S)Nc1ccccc1	inactive
O=C(Cl)/C=C/C(=O)Cl	inactive
C=C(Cl)Cl	inactive
COc1ccc(C=O)cc1OC	inactive
C=CC(=O)OCC	inactive
c1nc[nH]n1	inactive
c1ccc2c(c1)CCCC2	inactive
CCCSC(=O)Cl	inactive
Clc1cccc(C(Cl)(Cl)Cl)n1	inactive
O=NN(c1ccccc1)c1ccccc1	inactive
C1CCC2CCCCC2C1 (stereo not drawn)	inactive
CC(O)CCl (stereo not drawn)	inactive

assay: Cell Viability - LYMP2-011 (AID 969); details: LYMP2-011 lymphoblastoid cells viability; series mostly up to 92.2 µM;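 further: cells exposed to compound for 24 hours; nearly all actives have a fitted effect of over 60% in size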
Method in brief: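 2500 cells/well, 5 hr 37 C; compound added, 24 hr 37 C; CellTiter-Glo 30 min RT; luminescence. qHTS concentration-response, Hill-equation AC50. Tetraoctylammonium bromide positive control.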

Structure (SMILES)	Potency
Brc1ccccc1	inactive
CCOP(=S)(OCC)SCSC(C)(C)C	inactive
C=C(C)C#N	inactive
CCSC(=O)Cl	inactive
Cc1cccc([N+](=O)[O-])c1	inactive
Nc1c(Cl)c(Cl)nc(C(=O)O)c1Cl	inactive
CC(C)(C)OOC(C)(C)C	inactive
C=C(C)C(=O)OCC1CO1 (stereo not drawn)	inactive
Cc1ccc([N+](=O)[O-])cc1C	inactive
O=[N+]([O-])c1ccc(Cl)c(Cl)c1	inactive
C=CC(=C)C	inactive
Cc1ccc2ccccc2c1	inactive
Nc1ccccc1Cl	inactive
Clc1ccc2ccccc2c1	inactive
[O-][Br+2]([O-])O	inactive
Clc1nc(Cl)nc(Nc2ccccc2Cl)n1	inactive
OCC1CO1 (stereo not drawn)	inactive
C=CCOC(=O)c1ccccc1N	inactive
C=CC(N)=O	inactive
CC(C)(c1ccccc1)c1ccc(O)cc1	inactive

Structure (SMILES)	Potency
CCN(CC)c1ccccc1	inactive
S=C=Nc1cccc2ccccc12	inactive
N#CCCCl	inactive
O=NN(CCO)CCO	inactive
Cc1ccccc1N	inactive
C=CCOC(C)=O	inactive
CCCC(=O)Cl	inactive
NC(=S)Nc1ccccc1	inactive
O=C(Cl)/C=C/C(=O)Cl	inactive
C=C(Cl)Cl	inactive
ClCBr	inactive
COc1ccc(C=O)cc1OC	inactive
C=CC(=O)OCC	inactive
c1nc[nH]n1	inactive
c1ccc2c(c1)CCCC2	inactive
CCCSC(=O)Cl	inactive
Clc1cccc(C(Cl)(Cl)Cl)n1	inactive
O=NN(c1ccccc1)c1ccccc1	inactive
C1CCC2CCCCC2C1 (stereo not drawn)	inactive
CC(O)CCl (stereo not drawn)	inactive
